The list is not random: actives were taken first. Their share in the collection is about 2.4%.
ANO1 activ – activators or potentiators of mouse TMEM16A chloride channel; Q8BHY3; HEK293 TMEM16A/YFP-H148Q/I152L, iodide quench fluorescence; active compounds read low; B-score at 10 µM; actives 0.3% (n = 340,000); AID 623877;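 active = fluorescence-ratio B-score plate-corrected deviation score at least 3 library SD below zero, with starting fluorescence score within 5 deviations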;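 also: channel opened by trigger with iodide after compound preincubation; score built on the fluorescence ratio of max minus min over baseline; more negative score means more quench and so TMEM16A activation or potentiation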
ANO1 block – inhibitors of mouse TMEM16A calcium-activated chloride channel; Q8BHY3; HEK293 TMEM16A/YFP iodide influx fluorescence, ionomycin; normalized B-score (activity score, 25-100; higher = stronger inhibition) at 10 µM; actives 1.2% (n = 310,000); AID 588511;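 active = ratio plate-corrected score three or more library SD toward inhibition, starting fluorescence score within five deviations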;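 also: score derived from kinetic fluorescence span divided by baseline fluorescence per well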
TLR9-MyD88 inh – blocks human TLR9 binding to MyD88 | actives 0.21% (n = 340,000) | AID 504734 | Q9NR96+Q99836 | inhibition, % at 4.98 µM | CHO BLA complementation TLR9-MyD88, CCF4 FRET ratio;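 active = inhibition above the mean over all tested compounds plus 3 SD, cut at about 21% in these data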;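 also: 0% = DMSO only wells and 100% = clavulanate BLA inhibitor control wells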
m5-HT2A agonist – mouse HTR2A agonism via beta-arrestin recruitment. actives 0.66% (n = 360,000). activation, % at 7.6 µM. P35363. AID 624169. CHO-K1 mHTR2A beta-arrestin complementation, luminescence; percent of 30 µM serotonin response;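 active = activation above a run cutoff, the mean activation of all tested compounds plus 3 SD, cut at about 14% in these data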;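 also: 0% = plate median of compound wells and 100% = 30 µM serotonin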
NOD2 RIPK2 PPI – blocks binding of human NOD2 to RIPK2; actives 0.38% (n = 360,000); O43353; inhibition, % at 4.98 µM; CHO BLA complementation NOD2-RIPK2, CCF4 ratio; in the data active = inhibition above about 21%;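 also: 0% = vehicle only and 100% = reference blocker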
Target sequence (O43353 whole entry, looked up): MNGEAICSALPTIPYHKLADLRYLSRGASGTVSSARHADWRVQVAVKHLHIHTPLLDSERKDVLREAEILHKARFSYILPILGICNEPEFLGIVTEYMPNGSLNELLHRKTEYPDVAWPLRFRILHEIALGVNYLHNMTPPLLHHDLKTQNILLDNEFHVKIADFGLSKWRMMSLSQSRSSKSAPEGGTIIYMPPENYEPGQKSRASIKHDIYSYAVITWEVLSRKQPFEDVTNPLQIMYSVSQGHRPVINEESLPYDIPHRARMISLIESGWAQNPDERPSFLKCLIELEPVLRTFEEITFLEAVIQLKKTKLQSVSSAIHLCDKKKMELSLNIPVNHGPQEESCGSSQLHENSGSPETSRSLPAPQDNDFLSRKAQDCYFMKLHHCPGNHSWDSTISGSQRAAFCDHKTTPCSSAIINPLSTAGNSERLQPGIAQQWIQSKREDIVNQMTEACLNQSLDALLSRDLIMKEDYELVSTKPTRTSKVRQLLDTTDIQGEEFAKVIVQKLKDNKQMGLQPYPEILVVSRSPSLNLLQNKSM
TLR4-MyD88 BLA – blocks binding of human TLR4 to MyD88; actives 0.18% (n = 200,000); O00206+Q99836; inhibition, % at 8.4 µM; AID 861; HeLa CL3-4 TLR4/MyD88 BLA complementation, FRET ratio; in the data active = inhibition above about 25%;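 also: 0% = vehicle and 100% = reference inhibitor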
The depositor's hits bear a star; i = inactive; . = no result shown.

SMILES	ANO1 activ	ANO1 block	TLR9-MyD88 inh	m5-HT2A agonist	NOD2 RIPK2 PPI	TLR4-MyD88 BLA
NC(=O)C1CCN(C(=O)c2cc(-c3ccccc3Cl)nc3ccccc23)CC1	i	.	-12	0	-10	.
Cc1ccc(NCc2nnc3n2CCCCC3)c(C)c1	i	i	5	3	0	-19
NC(=O)c1ccc(Br)c(S(=O)(=O)N2CCCCC2)c1	i	i	-4	-3	-4	12
CC(C)(C)OC(=O)N1CCCC(C(=O)Nc2ccc(C(=O)N3CCOCC3)cc2)C1 (configuration not stated)	i	.	-7	1	-13	.
O=C1S/C(=C\c2ccc(O)c([N+](=O)[O-])c2)C(=O)N1c1ccccc1Cl	i	100*	1	-4	1	-3
CCOC(=O)CN1CC23C=CC(O2)C(C(=O)NCCc2ccccc2)C3C1=O (configuration not stated)	-11*	i	6	-3	1	12
CN1C(=O)/C(=C/c2ccccc2Cl)Sc2ccc(C(=O)N3CCCC3)cc21	i	100*	5	0	4	.
Cc1ccc(C(=O)N2CCN(Cc3nc4sc5c(c4c(=O)[nH]3)CCCC5)CC2)cc1	i	i	5	-5	-3	.
CC1CC(=O)N(CCc2ccccc2)C(=O)C1	i	.	-7	6	7	.
C#CCOCCOCCOCCNc1nc(N2CCN(C(=O)CCCCCCCCCCNC(=O)[C@@H](CCSC)n3cc(CCO)nn3)CC2)nc(N2CCN(C(=O)CCCCCCCCCCNC(=O)[C@H]([C@@H](C)CC)n3cc(CCCCCN)nn3)CC2)n1	.	100*	.	.	.	.
CCOC(=O)c1ccc(/C=N/O)[n+](Cc2ccccc2)c1	i	i	10	-4	3	.
CCCCc1ccc(NC(=O)CC(C)(C)C)cc1	i	i	-11	-4	-8	-6
S=C(Nc1cccc(Cl)c1)Nc1ccccc1Oc1ccccc1	i	100*	-1	3	3	-3
OC[C@@H]1CN(Cc2ccc(-c3ccccc3)cc2)C[C@H](n2cnc3c(NCc4ccco4)ncnc32)O1	.	.	.	18*	3	.
O=C(CN1CCN(c2ccccc2)CC1)Nc1scc2c1c(=O)oc1ccccc12	i	i	3	-5	2	.
CC(C)(C)c1ccc(C(O)c2ncc(-c3ccccc3)[nH]2)cc1 (configuration not stated)	.	.	.	2	11	.
O=C(Nc1ccc2c(c1)OCO2)C1CC(c2ccc(Cl)cc2)=NO1 (configuration not stated)	i	100*	6	1	1	6
O=C(NC(=S)NC1C2CC3CC(C2)CC1C3)c1ccccc1 (configuration not stated)	-4.7*	i	-10	6	-3	.
O=S(=O)(N/N=C\c1cccc(F)c1)c1ccccc1	i	i	-14	-3	1	.
C=CCN=C(NC#N)SCC(=O)c1cccc(OC)c1	i	25*	-12	-3	6	4
CCNC(=O)C1CCCN(C(=O)c2ccccc2)CC1 (configuration not stated)	.	.	.	5	-2	.
Cc1cccc(Nc2nc(NCc3ccco3)c3ccccc3n2)c1	i	25*	-4	-9	4	-2
O=C(COC(=O)CNC(=O)c1ccccc1F)Nc1nnc(-c2ccccc2)o1	i	i	-25	3	-1	.
Nc1nnnn1/N=C/c1ccccc1Cl	.	.	-6	1	5	.
COc1cccc(Nc2ncccc2C(=O)NCc2ccccc2)c1	i	.	11	1	3	-2
SMILES	ANO1 activ	ANO1 block	TLR9-MyD88 inh	m5-HT2A agonist	NOD2 RIPK2 PPI	TLR4-MyD88 BLA
O=[N+]([O-])c1cc([N+](=O)[O-])c2nonc2c1Nc1ccccc1O	i	100*	15	5	6	.
O=C(CN1c2cccc3cccc(c23)S1(=O)=O)Nc1ccccc1F	-7.8*	i	3	-9	2	.
O=C(NCCCCCCNC(=O)OCc1ccccc1)OCc1ccccc1	i	.	1	-3	-12	.
COc1ccc(NS(=O)(=O)c2ccc(C(=O)N3CCN(Cc4ccccc4)CC3)cc2)cc1	i	25*	-3	-1	-6	2
Cc1cc(S(=O)(=O)c2ccc([N+](=O)[O-])cn2)ccc1Br	i	i	-4	-2	-3	.
Cc1ccc(/C=N/N2C(=S)SC(C)(C)C2N(O)C(=O)Nc2ccc([N+](=O)[O-])cc2)cc1 (configuration not stated)	i	i	4	-1	3	9
Cn1nnc(NC(=O)c2ccc(Br)o2)n1	i	i	6	-5	-8	.
CC(=O)Nc1ccc(S(=O)(=O)NCC(=O)N2CCN(S(=O)(=O)c3cccs3)CC2)cc1	-15*	.	1	13	-10	.
O=C(Nc1ccc(N2CCOCC2)c(Cl)c1)c1cc2ccccc2o1	i	25*	-1	1	-6	14
C=CCN=C(NC#N)SCc1ccccc1	i	i	-6	2	-2	1
COc1ccc(CNC(=O)CN(Cc2ccco2)C(=O)CCC(=O)Nc2ccccn2)cc1	i	i	3	3	-4	.
CCN(C(=O)CSc1ncnc2sc(C)c(C)c12)C1CCS(=O)(=O)C1 (configuration not stated)	-40*	i	2	7	-2	8
Cc1ccc(NC(=S)N(CCN2CCCCC2)Cc2ccco2)cc1Cl	-5.1*	i	4	-10	-2	3
O=c1[nH]c(CSc2nc3ccccc3[nH]2)nc2c1cnn2-c1ccccc1	i	100*	-9	-4	-2	3
CN1CCS/C1=C\C=C1/SC(=S)N(CC(=O)O)C1=O	i	.	-5	-5	-2	9
c1ccc(-c2ccc(CN3CCN(c4ncccn4)CC3)cc2)cc1	i	i	9	16*	-4	7
CS(=O)(=O)N1CCN(c2ccccc2NC(=O)Cc2ccccc2)CC1	i	i	-4	-1	-1	-3
O=S(=O)(c1cccc2cnccc12)N1CCNCC1	-12*	i	-2	2	8	.
COCCC(=O)N1CCOCC1c1cc(C(=O)Nc2ccccc2)no1 (configuration not stated)	.	.	.	-2	3	.
CC1C/C(=C/c2ccncc2)C(=O)/C(=C/c2ccncc2)C1 (configuration not stated)	i	i	-2	6	6	6

High-throughput results as filed in PubChem.
